In paper PMC3218832:

What was measured:
Experiment in all cases: protein binding microarray; high values mean tight binding
Conditions in all cases: dsDNA, one strand shown
RELARELA (p65 homodimer) = RELARELA (p65 homodimer) (Homo sapiens, UniProt Q04206 1-307)
p50p50 homodimer = p50p50 homodimer (Homo sapiens, UniProt P19838 7-356)
p52p52 homodimer = biological target: T1, p52p52 homodimer (Homo sapiens, UniProt Q00653 4-332)
T1 sequence: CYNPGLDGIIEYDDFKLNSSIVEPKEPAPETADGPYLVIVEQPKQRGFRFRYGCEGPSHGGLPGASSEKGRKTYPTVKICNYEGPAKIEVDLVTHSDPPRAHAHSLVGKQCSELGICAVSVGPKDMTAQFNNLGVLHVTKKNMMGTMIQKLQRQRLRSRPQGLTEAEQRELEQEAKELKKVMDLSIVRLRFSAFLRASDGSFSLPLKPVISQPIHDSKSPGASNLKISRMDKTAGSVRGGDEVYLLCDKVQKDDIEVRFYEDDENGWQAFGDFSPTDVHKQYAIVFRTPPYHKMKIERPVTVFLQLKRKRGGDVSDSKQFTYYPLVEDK

[1] = biological target: RELA (p65) subunit of heterodimer;p50 subunit (Homo sapiens;Homo sapiens, UniProt Q04206;P19838 1-307;7-356)
RELA (p65) subunit of heterodimer;p50 subunit, sequence (Q04206 1-307, chain 1 of 2): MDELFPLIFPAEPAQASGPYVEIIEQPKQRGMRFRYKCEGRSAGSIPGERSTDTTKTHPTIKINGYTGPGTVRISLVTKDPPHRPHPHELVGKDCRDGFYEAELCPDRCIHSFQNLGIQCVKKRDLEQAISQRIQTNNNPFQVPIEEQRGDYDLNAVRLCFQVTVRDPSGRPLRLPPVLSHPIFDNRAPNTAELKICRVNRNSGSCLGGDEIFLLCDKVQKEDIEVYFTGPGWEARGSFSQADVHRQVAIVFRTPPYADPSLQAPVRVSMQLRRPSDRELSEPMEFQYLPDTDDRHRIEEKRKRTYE
RELA (p65) subunit of heterodimer;p50 subunit, sequence (P19838 7-356, chain 2 of 2): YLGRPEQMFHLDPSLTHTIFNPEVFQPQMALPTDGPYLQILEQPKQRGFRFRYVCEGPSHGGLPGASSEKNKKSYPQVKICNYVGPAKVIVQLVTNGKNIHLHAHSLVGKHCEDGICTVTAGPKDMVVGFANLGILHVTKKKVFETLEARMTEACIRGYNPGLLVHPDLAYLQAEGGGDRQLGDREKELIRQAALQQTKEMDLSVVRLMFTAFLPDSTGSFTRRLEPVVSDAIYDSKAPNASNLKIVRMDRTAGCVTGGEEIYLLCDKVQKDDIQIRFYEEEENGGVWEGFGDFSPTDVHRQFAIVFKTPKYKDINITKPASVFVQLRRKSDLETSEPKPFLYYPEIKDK

[2] = biological target: RELA (p65) subunit of heterodimer;p52 subunit (Homo sapiens;Homo sapiens, UniProt Q04206;Q00653 1-307;4-332)
RELB subunit;p50 subunit = RELB subunit;p50 subunit (Homo sapiens;Homo sapiens, UniProt Q01201;P19838 120-401;7-356)
RELB subunit;p52 subunit = biological target: T2, RELB subunit;p52 subunit (Homo sapiens;Homo sapiens, UniProt Q01201;Q00653 120-401;4-332)
T2 sequence 1: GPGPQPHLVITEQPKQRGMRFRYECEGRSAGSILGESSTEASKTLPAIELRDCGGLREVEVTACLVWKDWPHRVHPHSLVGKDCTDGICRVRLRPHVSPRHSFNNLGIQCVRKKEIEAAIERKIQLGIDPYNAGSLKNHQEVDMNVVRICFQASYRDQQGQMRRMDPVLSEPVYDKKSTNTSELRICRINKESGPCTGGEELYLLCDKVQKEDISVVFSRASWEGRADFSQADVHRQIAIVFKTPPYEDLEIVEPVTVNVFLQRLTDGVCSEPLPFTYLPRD
T2 sequence 2: T1 sequence

[3] = biological target: C-Rel subunit;p50 subunit (Homo sapiens;Homo sapiens, UniProt Q04864;P19838 1-285;7-356)
[4] = biological target: T3, C-Rel subunit;p52 subunit (Homo sapiens;Homo sapiens, UniProt Q04864;Q00653 1-285;4-332)
T3 sequence 1: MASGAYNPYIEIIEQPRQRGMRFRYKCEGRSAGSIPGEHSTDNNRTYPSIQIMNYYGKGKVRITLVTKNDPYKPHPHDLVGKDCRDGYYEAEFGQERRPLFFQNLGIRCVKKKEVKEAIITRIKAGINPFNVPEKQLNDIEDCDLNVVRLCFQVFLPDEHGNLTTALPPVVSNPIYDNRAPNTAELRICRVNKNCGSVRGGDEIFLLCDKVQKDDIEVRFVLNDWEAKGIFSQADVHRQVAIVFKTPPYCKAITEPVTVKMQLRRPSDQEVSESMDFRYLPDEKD
T3 sequence 2: T1 sequence

RELARELA (p65 homodimer), sequence (Q04206 1-307): as the sequence (Q04206 1-307, chain 1 of 2) above
p50p50 homodimer, sequence (P19838 7-356): as the sequence (P19838 7-356, chain 2 of 2) above

Sequence | binding signal (RELARELA (p65 homodimer)) [z-score] | binding signal (p50p50 homodimer) [z-score] | binding signal (p52p52 homodimer) [z-score] | binding signal [1] [z-score] | binding signal [2] [z-score] | binding signal (RELB subunit;p50 subunit) [z-score] | binding signal (RELB subunit;p52 subunit) [z-score] | binding signal [3] [z-score] | binding signal [4] [z-score]
AAAAACATCCT | -0.23 | -0.94 | -0.575 | -0.766 | -0.82 | -0.865 | -0.741 | -1.09 | -0.784
CAGTAGGTCCC | 0.28 | -0.303 | -0.0746 | -0.34 | -0.347 | 0.0687 | -0.117 | -0.43 | -0.438
GAGTAGTCCCT | 0.344 | 1.35 | 1.21 | 0.997 | 0.922 | 1.12 | 1.06 | 0.633 | 0.66
CAGGGGACCCT | -0.887 | 0.487 | 0.583 | 0.0452 | 0.384 | 0.29 | 0.53 | -0.293 | -0.0494
GGAATATCCCT | 2.04 | 0.687 | 1.23 | 1.41 | 1.36 | 0.471 | 1.04 | 0.979 | 1.6
GGAAGTTTCCC | 2.98 | 0.874 | 1.24 | 1.47 | 1.22 | 0.959 | 1.03 | 1.36 | 1.15
GAAAGCTCCCC | -0.0663 | 0.67 | 0.244 | 0.536 | 0.231 | 0.445 | 0.294 | 0.317 | 0.189
AAATAATTCCT | 0.497 | -0.505 | -0.44 | -0.41 | -0.399 | -0.654 | -0.671 | 0.179 | -0.124
GGGTGCTCCCT | -0.519 | 0.136 | 0.0774 | -0.166 | 0.115 | -0.21 | -0.168 | -0.0364 | 0.178
GGGTTATCCCC | 2.08 | 0.73 | 3.22 | 1.96 | 2.63 | 1.91 | 2.13 | 1.6 | 2.55
AGAAACTTCCC | 2.01 | 0.652 | 0.45 | 0.846 | 0.818 | 0.409 | 0.541 | 0.576 | 0.741
AGAATGACCCC | -0.278 | -0.204 | -0.112 | -0.177 | -0.287 | -0.428 | -0.388 | -0.442 | -0.311
CGAGTGGTCCC | -0.301 | -0.0725 | -0.0457 | -0.513 | -0.369 | 0.0154 | -0.138 | -0.515 | -0.428
AAGGTCCTCCT | -0.719 | -0.992 | -0.49 | -0.86 | -0.773 | -0.932 | -0.687 | -1.16 | -0.643
AAAGACGCCCC | -0.195 | 0.408 | 0.153 | 0.135 | 0.105 | 0.331 | 0.432 | 0.326 | -0.126
GGAGTTTTCCT | 1.88 | -0.38 | -0.329 | 0.312 | -0.0971 | -0.676 | -0.581 | 0.446 | 0.304
CGGGAGCTCCC | 0.73 | 0.136 | 0.135 | 0.408 | 0.0305 | 0.0766 | -0.106 | -0.102 | 0.192
GAAAAAACCCC | 2.27 | 1.19 | 2.74 | 1.93 | 2.2 | 2.14 | 2.12 | 1.45 | 2.18
GAAGTGTCCCT | -0.0315 | 0.834 | 0.946 | 0.67 | 1.04 | 1.07 | 1.37 | 0.382 | 0.65
CAGAGATTCCT | 0.143 | -1.43 | -0.492 | -0.806 | -0.992 | -1.16 | -1 | -0.64 | -0.606
CAGGAGGTCCT | 0.426 | -1.52 | -0.389 | -0.781 | -0.822 | -0.523 | -0.466 | -0.953 | -0.415
CGGTGCCTCCT | -0.441 | -0.702 | -0.485 | -0.873 | -0.611 | -0.763 | -0.769 | -1.19 | -0.785
GGATATGCCCT | 0.304 | -1.18 | -0.574 | -0.276 | -0.49 | -0.93 | -0.689 | -0.384 | -0.294
GGGGTGTTCCT | 1.06 | 0.337 | 0.617 | 0.455 | 0.487 | 0.00295 | 0.472 | 0.537 | 0.791
AAGATCTCCCT | 0.0704 | 1.15 | 0.499 | 0.913 | 0.528 | 1.16 | 1.02 | 0.475 | 0.202
AAAATCGCCCT | -0.445 | -0.836 | -0.395 | -0.458 | -0.504 | -0.55 | -0.442 | -0.504 | -0.384
GGAGTTCCCCT | 2.77 | 1.14 | 2.83 | 2.64 | 2.79 | 2 | 2.29 | 2.61 | 3.5
GGAGGCGCCCC | -0.259 | -0.0933 | -0.0824 | -0.062 | 0.0158 | 0 | 0.214 | -0.156 | -0.0409
GAAAACCCCCT | 1.83 | 1.6 | 2.75 | 2.46 | 2.59 | 3.02 | 2.62 | 1.99 | 2.86
GGGGTAACCCT | 1.24 | 0.343 | 1.02 | 0.666 | 1.02 | 0.227 | 0.871 | 0.285 | 0.871
